# Data: publication PMC4336329 (PLoS ONE, 2015)
# Screen size: about 310,000 compounds; about 2,200 (0.71%) showed an effect of 50% or more. The effect is printed as a negative number. The entries come from a sample that favours strong results as a whole.
# Biological target: human ether-à-go-go-related gene (hERG) potassium channel (human, UniProt Q12809)
# Assay: primary screen, population patch clamp on CHO cells stably expressing hERG; higher = less effect of the substance
# Sequence of human ether-à-go-go-related gene (hERG) potassium channel (Q12809 whole entry, looked up): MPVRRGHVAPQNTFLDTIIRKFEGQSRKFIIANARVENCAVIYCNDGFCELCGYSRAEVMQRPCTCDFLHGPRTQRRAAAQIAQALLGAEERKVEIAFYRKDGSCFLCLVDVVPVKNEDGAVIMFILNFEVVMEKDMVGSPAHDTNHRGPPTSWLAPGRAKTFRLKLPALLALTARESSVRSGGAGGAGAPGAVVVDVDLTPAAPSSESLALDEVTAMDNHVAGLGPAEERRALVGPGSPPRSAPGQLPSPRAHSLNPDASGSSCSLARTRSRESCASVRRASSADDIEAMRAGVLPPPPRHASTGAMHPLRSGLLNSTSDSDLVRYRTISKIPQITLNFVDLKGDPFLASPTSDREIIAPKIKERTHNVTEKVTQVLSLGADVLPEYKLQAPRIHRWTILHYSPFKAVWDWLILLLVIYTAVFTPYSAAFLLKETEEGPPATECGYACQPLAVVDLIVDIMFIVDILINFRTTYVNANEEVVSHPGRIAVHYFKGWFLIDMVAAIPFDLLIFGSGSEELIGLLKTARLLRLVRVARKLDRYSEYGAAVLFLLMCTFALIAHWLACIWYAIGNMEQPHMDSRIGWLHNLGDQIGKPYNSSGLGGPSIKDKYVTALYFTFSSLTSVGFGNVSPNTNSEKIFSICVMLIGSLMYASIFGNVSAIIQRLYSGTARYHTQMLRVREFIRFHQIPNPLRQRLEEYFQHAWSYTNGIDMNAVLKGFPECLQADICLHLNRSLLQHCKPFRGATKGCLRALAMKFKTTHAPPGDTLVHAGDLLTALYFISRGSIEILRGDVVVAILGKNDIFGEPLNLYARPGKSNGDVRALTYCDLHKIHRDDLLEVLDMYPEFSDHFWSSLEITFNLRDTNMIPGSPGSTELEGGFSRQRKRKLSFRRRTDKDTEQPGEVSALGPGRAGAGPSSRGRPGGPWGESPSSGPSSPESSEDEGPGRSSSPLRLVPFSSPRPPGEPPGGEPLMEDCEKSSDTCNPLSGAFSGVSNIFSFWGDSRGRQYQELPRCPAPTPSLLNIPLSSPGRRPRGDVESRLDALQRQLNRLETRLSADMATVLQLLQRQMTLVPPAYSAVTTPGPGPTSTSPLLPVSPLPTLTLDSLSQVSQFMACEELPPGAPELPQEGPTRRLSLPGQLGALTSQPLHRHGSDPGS
row,SMILES,"hERG current change (%, negative = inhibition) at 1uM [%]"
1,CCc1ccc(CN2CCC(n3nccc3NC(=O)c3ccc4c(c3)OCO4)CC2)cc1,-58.4
2,CCn1cc(C(=O)NCCCN2CCCC2)c(=O)c2cc(S(=O)(=O)N3CCc4ccccc4C3)ccc21,6.45
3,C(=NCCCN1CCOCC1)c1ccc2c(c1)OCO2,16.1
4,CC(CN1C(C)CCCC1C)OC(=O)c1ccccc1Br.Cl (centres unmarked),4.15
5,Cn1c(=O)c2c(ncn2CC(=O)N2CCN(c3ccc(F)cc3)CC2)n(C)c1=O,-0.183
6,Nc1c(C(=O)c2ccccc2)sc2snc(SCC(=O)c3ccccc3)c12,14.8
7,CN=C1S/C(=C\c2ccc(O)c(OC)c2)C(=O)N1C,14
8,CCOc1ccc(C(C)=O)cc1COC(=O)C1=COCCO1,-0.905
9,Cc1cc(N2C(=O)C(O)=C(C(=O)c3cccs3)C2c2ccc(F)cc2)no1 (centres unmarked),14.8
10,CCOC(=O)C1(CCOc2ccccc2)CCN(C(=O)c2ccc(-n3cccn3)cc2)CC1,-85.6
11,O=C(CCN1CCN(CC(=O)Nc2ccccc2Cl)CC1)Nc1ccccc1F,-54
12,Cc1cccc(-n2c(SCC(=O)N(C)C3CCS(=O)(=O)C3)nc3ccccc3c2=O)c1C (centres unmarked),13.9
13,COc1cccc(NC(=O)CSc2nc3c(sc4ccccc43)c(=O)n2CCCN2CCCC2)c1,-3.14
14,COc1cccc(CNc2ccc([N+](=O)[O-])cc2C)c1,10.7
15,CCCCCCCn1c(=N)n(CC(O)c2ccco2)c2ccccc21.Cl (centres unmarked),-76.8
16,COc1cccc(-c2nc(CS(=O)(=O)CC(=O)NCCC(C)C)c(C)o2)c1,14.4
17,CCOc1ccccc1NC(=O)CSc1nc2cccnc2n1C,5.84
18,COc1ccc(CC2(CO)CCN(Cc3ccc4nsnc4c3)CC2)cc1,-4.45
19,OCCOc1ccc(CN2CCN(CCCc3ccccc3)C(CCO)C2)cc1 (centres unmarked),-19.8
20,Cc1ccc(C(=O)N/C(=C\c2ccc(Cl)cc2)C(=O)NCC2CCCO2)cc1 (centres unmarked),-38.7
21,COc1cccc(-c2c(-c3cc(OC)cc(OC)c3)n(C)c3ccc(-c4ccc5[nH]ccc5c4)cc23)c1,11.8
22,CN1CCN(C(=S)SCC(=O)Nc2ccc(Cl)cc2C(=O)c2ccccc2)CC1,-5.6
23,COc1nc(NC2CCCCC2)nc(NC(C)(C)C)n1,4.9

row,SMILES,"hERG current change (%, negative = inhibition) at 1uM [%]"
1,CC(=O)Nc1cccc(NC(=O)CSc2ncc(C(=O)Nc3ccc(F)cc3)c(=O)n2C)c1,-3.89
2,COCCn1c(=O)c2c(nc3n2CC(C)CN3CCc2ccccc2)n(C)c1=O (centres unmarked),-9.39
3,Cc1nnsc1C(=O)NNC(=O)c1cccc2ccccc12,9.5
4,CCc1cc(CNC(=O)c2ccc(OC3CCN(CCc4ccccc4)CC3)cc2)on1,-54.4
5,CCOC(=O)N1CCC(N2CCCC(C(=O)c3cc(F)ccc3OC)C2)CC1 (centres unmarked),-52.2
6,CCCCON1C(=O)c2cccc3cccc(c23)C1=O,8.5
7,Cc1cc(C)cc(OCC(=O)Nc2ccc3c(c2)OCCO3)c1,15.5
8,Cc1nc(S(=O)(=O)c2ccc(Cl)cc2)nc2c1CCC2,0.296
9,COc1ccc(NC(=O)CN2CCN(CC(=O)Nc3ccc(OC)cc3)CC2)cc1,-85.6
10,Cc1cc(NC(=O)NCc2ccccc2)c(=O)n(Cc2ccccc2F)c1,7.05
11,COc1ccc(OC)c(S(=O)(=O)NCC(=O)NC2CCCCCC2)c1,16
12,Cc1oc(-c2cccc(Cl)c2)nc1CN1CCC(C(=O)NCCCN2CC(C)CC(C)C2)CC1 (centres unmarked),13.9
13,CCCCN(C)CCN1C(=O)C2C(C(=O)Nc3ccc(OC)cc3)C3C=CC2(O3)C1C(=O)NC1CCCCC1 (centres unmarked),3.44
14,COC(=O)c1ccc(N2CCCCC2)c(NS(=O)(=O)c2ccc(C)cc2)c1,12.6
15,CC(=O)Nc1ccc(-c2nnc(SCc3ccccc3C#N)n2C)cc1,-5.5
16,COc1ccc(OCC(O)CNCCNc2nccc(C(F)(F)F)n2)cc1 (centres unmarked),-6.87
17,O=C(O)Cn1c(=O)c2c3c(sc2n(Cc2ccc(Cl)cc2Cl)c1=O)CCCC3,6.14
18,CCCCCCCCCCOC(=O)Cn1c(COc2ccc(OC)cc2)[n+](C)c2ccccc21.[Cl-],-70.9
19,Cn1c(OCc2ccco2)nc2c1c(=O)n(Cc1ccc(Cl)c(Cl)c1)c(=O)n2C,6.62
20,CCn1c(CN2CCN(Cc3ccc(C)cc3)C(CCO)C2)nc2ccccc21 (centres unmarked),-50.5
21,COC(=O)C1CCN(Cc2cc(=O)oc3cc(OC)ccc23)CC1,-1.21
22,CCCN1Cc2cccc(C(=O)NCc3ccc(C)cc3)c2C1=O,-4.32
23,COC(=O)CN1C(=O)[C@H]2[C@@H](C3CC3)N3C(=O)CN(Cc4ccc(-c5ccccc5)cc4)C(=O)[C@@]3(Cc3ccccc3)[C@H]2C1=O,15.6

row,SMILES,"hERG current change (%, negative = inhibition) at 1uM [%]"
1,CCOC(=O)c1ccc(NC(=O)c2nc[nH]c2C(=O)NCCCNC(=O)c2[nH]cnc2C(=O)Nc2ccc(C(=O)OCC)cc2)cc1,13.8
2,COc1ccc(OCC(=O)Nc2c(C(=O)N3CCC(N4CCCCC4)CC3)oc3ccccc23)cc1,-82.8
3,Cc1ccc(C)c2[nH]c(=O)c(CN(CCN3CCCC3)C(=O)Nc3cccc(Cl)c3)cc12,-35.6
4,Cc1c(CN(C)C)c2c(n1C)C(=O)c1ccc(Br)cc1-2.Cl,-2.4
5,CCCCN(C)CCCNC(=O)C1CCC(CNS(=O)(=O)c2c(C)cc(C)cc2C)CC1 (centres unmarked),-76.3
6,CCOC(=O)C1(Cc2ccc(Cl)cc2)CCN(Cc2ccon2)CC1,5.86
7,O=C(CN1CCN(Cc2ccccc2)CC1)N=Nc1c(O)[nH]c2ccccc12,-37.6
8,C/C=C(/C)C(=O)OC1c2c(ccc3ccc(=O)oc23)OC(C)(C)C1OC(C)=O (centres unmarked),-36.9
9,O=c1c2ccccc2nc2n1CC/C2=C\N1CCN(c2ccc([N+](=O)[O-])cc2)CC1,-62.1
10,CSc1ccc(CN(C)CC(=O)Nc2c(F)cccc2F)cc1.O=C(O)C(=O)O,7.89
11,Cc1ccc(C(=O)NCCN2C3=NC[C@H](C)N3C[C@H]2Cc2ccc(O)cc2)cc1Br,9.94
12,O=C(Nc1ccc(F)cc1)N1CCCC(c2nc3c(nnn3Cc3ccccc3Cl)c(=O)[nH]2)C1 (centres unmarked),13.4
13,CCN1CCN(C(c2ccc(OC)cc2)c2nnnn2Cc2ccc3c(c2)OCO3)CC1.Cl (centres unmarked),-17.4
14,O=C(NCCc1ccccc1)c1ccc2nccnc2c1,20.4
15,Cc1ccc(CN2CCN(CC(=O)NCCCN3CCN(c4ccc(F)cc4)CC3)C2=O)cc1,-56.6
16,Cc1cccc(OCC(=O)Nc2ccc3c(c2)nc(CN2CCCCC2)n3C)c1.Cl,-3.37
17,CCOC(=O)c1c(NC(=O)Cc2ccccc2)sc2c1CCN(C)C2.Cl,-19.2
18,CCN1CCc2nc3ccccc3c(C(=O)Nc3ccc(C#N)cc3)c2C1,-65.8
19,COc1ccccc1-c1nnc(NC(=O)c2ccc(S(=O)(=O)N(C)Cc3ccccc3)cc2)o1,4.43
20,CCc1ccc2nc(Nc3nc(COC)cc(=O)[nH]3)nc(C)c2c1,-64.8
21,O=C(COc1ccc(Cl)cc1)N1CCN(Cc2ccc([N+](=O)[O-])cc2)CC1.O=C(O)C(=O)O,-76.4
22,CCOC(=O)c1c(CN2CCN(C)CC2)n(C)c2cc(Br)c(OC)cc12,-12.4
23,CCOC(=O)c1c(CN(CC)CC)n(C)c2cc(Br)c(O)cc12.Cl,-45

row,SMILES,"hERG current change (%, negative = inhibition) at 1uM [%]"
1,CCN(CC)C(=O)C1CCN(S(=O)(=O)c2ccc3oc4ccccc4c3c2)CC1,16.7
2,CCN(CC1CCCN(CCc2cccc(F)c2)C1)C(=O)c1cc2ccccc2o1 (centres unmarked),-64.7
3,Br.N=c1n(CCN2CCCCC2)c2ccccc2n1CC(=O)c1ccc(Cl)c(Cl)c1,-14.7
4,C/C(=N/NC(=O)CN1CCN(Cc2ccccc2)CC1)c1ccc([N+](=O)[O-])cc1,-72.9
5,COc1ccc(C(=O)N2CCC(C(=O)Nc3ccc4c(c3)OCCO4)CC2)cc1,-13.1
6,C=CCn1c(SCC(=O)N(CC)C2CCS(=O)(=O)C2)nc2ccccc2c1=O (centres unmarked),-81.6
7,Cc1cc(C)nc(/N=C(\N)N(Cc2ccccc2)Cc2ccccc2)n1,-31.2
8,CCCCSc1nnc(-c2ccc(NC(=O)CCc3ccccc3)cc2)n1C,19.5
9,Cc1ccc(NC(=O)NC2CC(=O)N(c3ccc4c(c3)OCCO4)C2)cc1 (centres unmarked),11.3
10,CCCCc1nc(NCC2CCCO2)c(C#N)c2c1COC(C)(C)C2 (centres unmarked),6.42
11,Cc1ccc2cc(CCNC(=O)c3ccc(S(=O)(=O)N4CCOCC4)cc3)c(=O)[nH]c2c1C,11.8
12,COc1ccccc1NC(=S)N1CCN(C/C=C/c2ccccc2)CC1,7.29
13,Cl.Nc1ccc(-c2nc3c(ccc4ccccc43)[nH]2)cc1,16.3
14,CCCn1c2ccccc2c2cnn(CC(=O)N3CCOCC3)c(=O)c21,7.27
15,O=C(c1ccco1)N1CCN(C(=S)NCc2ccc(F)cc2)CC1,-3.27
16,CC(=O)NNS(=O)(=O)c1ccc(-c2cc(C(F)(F)F)n(C)n2)s1,2.67
17,CCOC(=O)C1CCN(C(=O)CCc2c(C)nc3cc(-c4ccccc4)nn3c2C)CC1,-62
18,CCn1c(/C=C/N(C)c2ccccc2)[n+](CC)c2ccc(Cl)cc21.[I-],-7.59
19,O=[N+]([O-])c1ccc(N2CCN(c3cccc(Cl)c3)CC2)cn1,-59.8
20,COc1ccc(CC2(CO)CCN(Cc3cnn(-c4ccc(F)cc4)c3)CC2)cc1,-79.2
